From ChEMBL document CHEMBL2218924, “A broad activity screen in support of a chemogenomic map for kinase signalling research and drug discovery” (Biochem J, 2013)

What was measured:
[1] = target: Homeodomain-interacting protein kinase 3 (Homo sapiens) (UniProt Q9H422); details: at 10 µM
[2] = target: T1, Serine/threonine-protein kinase haspin (Homo sapiens) (UniProt Q8TF76); details: at 1 µM
T1 sequence (whole entry): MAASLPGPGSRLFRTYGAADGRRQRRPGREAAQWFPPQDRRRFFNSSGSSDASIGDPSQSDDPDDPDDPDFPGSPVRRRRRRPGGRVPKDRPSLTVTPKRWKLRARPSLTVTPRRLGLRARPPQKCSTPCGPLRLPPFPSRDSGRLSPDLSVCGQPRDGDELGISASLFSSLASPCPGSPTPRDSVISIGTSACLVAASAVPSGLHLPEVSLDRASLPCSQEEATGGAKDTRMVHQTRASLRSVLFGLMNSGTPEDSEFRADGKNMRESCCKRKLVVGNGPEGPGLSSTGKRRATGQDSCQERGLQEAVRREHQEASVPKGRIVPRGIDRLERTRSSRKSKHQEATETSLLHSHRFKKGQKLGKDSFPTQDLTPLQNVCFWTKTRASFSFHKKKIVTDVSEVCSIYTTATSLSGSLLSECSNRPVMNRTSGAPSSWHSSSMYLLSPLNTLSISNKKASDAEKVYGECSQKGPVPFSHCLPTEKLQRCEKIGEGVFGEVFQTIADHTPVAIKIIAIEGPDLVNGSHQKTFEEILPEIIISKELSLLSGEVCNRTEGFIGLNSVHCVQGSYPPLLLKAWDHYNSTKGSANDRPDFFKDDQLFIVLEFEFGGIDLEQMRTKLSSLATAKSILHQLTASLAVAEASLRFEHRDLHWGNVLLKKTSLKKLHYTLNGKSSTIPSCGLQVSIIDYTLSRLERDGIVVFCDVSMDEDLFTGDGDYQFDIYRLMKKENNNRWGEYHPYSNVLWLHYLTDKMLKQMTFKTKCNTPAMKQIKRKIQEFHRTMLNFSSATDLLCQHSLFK

[3] = target: T1, Serine/threonine-protein kinase haspin (Homo sapiens); details: at 10 µM
[4] = target: Tyrosine-protein kinase HCK (Homo sapiens) (UniProt P08631); details: at 10 µM
[5] = target: Tyrosine-protein kinase HCK (Homo sapiens) (UniProt P08631); details: at 1 µM
[6] = target: Tyrosine-protein kinase HCK (Homo sapiens) (UniProt P08631); details: at 10 µM; remark: listed apart in the source
[7] = target: Insulin-like growth factor 1 receptor (Homo sapiens) (UniProt P08069); details: at 1 µM
[8] = target: Insulin-like growth factor 1 receptor (Homo sapiens) (UniProt P08069); details: at 10 µM
[9] = target: T2, Protein kinase C zeta type (Homo sapiens) (UniProt Q05513); details: at 10 µM
T2 sequence (whole entry): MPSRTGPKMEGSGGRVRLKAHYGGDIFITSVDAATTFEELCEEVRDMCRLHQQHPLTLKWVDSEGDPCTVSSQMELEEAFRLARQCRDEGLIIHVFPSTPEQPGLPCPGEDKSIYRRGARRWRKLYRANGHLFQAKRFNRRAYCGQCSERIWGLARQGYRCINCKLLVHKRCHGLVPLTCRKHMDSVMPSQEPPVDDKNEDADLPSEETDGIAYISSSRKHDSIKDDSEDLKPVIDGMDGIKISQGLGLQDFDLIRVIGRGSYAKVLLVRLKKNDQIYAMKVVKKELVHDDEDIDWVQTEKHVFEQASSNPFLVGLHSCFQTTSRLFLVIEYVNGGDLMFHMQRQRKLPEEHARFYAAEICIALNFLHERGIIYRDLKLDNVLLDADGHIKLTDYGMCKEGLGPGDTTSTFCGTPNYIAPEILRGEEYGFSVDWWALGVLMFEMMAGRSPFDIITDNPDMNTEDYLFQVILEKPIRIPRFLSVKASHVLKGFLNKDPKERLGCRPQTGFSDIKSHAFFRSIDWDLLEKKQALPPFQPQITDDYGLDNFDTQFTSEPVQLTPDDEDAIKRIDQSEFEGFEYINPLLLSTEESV

[10] = target: Protein kinase C eta type (Homo sapiens) (UniProt P24723); details: at 1 µM
[11] = target: Protein kinase C eta type (Homo sapiens) (UniProt P24723); details: at 10 µM
[12] = target: Protein kinase C theta type (Homo sapiens) (UniProt Q04759); details: at 1 µM
[13] = target: Protein kinase C theta type (Homo sapiens) (UniProt Q04759); details: at 10 µM
[14] = target: T3, Protein kinase C iota type (Homo sapiens) (UniProt P41743); details: at 1 µM
T3 sequence (whole entry): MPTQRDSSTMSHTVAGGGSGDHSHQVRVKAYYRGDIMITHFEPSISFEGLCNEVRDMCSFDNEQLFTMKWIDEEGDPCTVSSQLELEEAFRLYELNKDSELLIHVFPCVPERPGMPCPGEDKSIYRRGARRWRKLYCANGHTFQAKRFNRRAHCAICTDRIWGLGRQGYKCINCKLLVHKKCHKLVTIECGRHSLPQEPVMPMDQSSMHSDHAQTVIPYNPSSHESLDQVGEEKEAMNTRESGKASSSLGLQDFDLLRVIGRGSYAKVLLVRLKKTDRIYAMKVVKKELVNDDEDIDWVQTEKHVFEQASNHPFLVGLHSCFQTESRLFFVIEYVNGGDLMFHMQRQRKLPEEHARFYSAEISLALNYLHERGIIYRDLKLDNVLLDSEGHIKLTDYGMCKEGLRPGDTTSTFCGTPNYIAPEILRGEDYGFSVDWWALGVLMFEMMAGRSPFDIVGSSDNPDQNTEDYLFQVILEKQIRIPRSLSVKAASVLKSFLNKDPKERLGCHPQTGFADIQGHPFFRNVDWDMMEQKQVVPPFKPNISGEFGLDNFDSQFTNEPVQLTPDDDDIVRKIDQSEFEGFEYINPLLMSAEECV

[15] = target: T3, Protein kinase C iota type (Homo sapiens); details: at 10 µM
[16] = target: T4, Serine/threonine-protein kinase D1 (Homo sapiens) (UniProt Q15139); details: at 1 µM
T4 sequence (whole entry): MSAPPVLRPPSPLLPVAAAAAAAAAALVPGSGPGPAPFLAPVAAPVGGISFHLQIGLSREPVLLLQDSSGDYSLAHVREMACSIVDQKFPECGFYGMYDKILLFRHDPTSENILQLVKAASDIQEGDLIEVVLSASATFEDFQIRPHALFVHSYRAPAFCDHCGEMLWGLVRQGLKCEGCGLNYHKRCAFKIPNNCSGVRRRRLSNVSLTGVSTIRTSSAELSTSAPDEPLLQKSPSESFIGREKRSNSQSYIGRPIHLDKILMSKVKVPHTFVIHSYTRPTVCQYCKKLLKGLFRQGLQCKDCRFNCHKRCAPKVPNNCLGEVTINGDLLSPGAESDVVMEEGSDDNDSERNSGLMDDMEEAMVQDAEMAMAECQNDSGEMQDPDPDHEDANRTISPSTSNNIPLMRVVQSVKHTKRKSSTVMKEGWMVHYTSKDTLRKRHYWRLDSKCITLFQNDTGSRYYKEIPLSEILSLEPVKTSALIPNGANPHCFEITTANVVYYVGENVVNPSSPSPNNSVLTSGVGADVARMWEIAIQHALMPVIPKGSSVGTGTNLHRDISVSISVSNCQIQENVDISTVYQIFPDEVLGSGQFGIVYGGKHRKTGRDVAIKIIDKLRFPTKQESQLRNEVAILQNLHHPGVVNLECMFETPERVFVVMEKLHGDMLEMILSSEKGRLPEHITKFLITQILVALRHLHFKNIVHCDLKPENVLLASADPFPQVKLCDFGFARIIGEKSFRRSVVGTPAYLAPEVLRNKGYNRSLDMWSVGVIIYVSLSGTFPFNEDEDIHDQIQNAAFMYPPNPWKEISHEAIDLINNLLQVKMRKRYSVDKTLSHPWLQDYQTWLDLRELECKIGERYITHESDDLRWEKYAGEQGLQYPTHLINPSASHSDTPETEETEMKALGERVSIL

[17] = target: T5, Serine/threonine-protein kinase D2 (Homo sapiens) (UniProt Q9BZL6); details: at 10 µM
T5 sequence (whole entry): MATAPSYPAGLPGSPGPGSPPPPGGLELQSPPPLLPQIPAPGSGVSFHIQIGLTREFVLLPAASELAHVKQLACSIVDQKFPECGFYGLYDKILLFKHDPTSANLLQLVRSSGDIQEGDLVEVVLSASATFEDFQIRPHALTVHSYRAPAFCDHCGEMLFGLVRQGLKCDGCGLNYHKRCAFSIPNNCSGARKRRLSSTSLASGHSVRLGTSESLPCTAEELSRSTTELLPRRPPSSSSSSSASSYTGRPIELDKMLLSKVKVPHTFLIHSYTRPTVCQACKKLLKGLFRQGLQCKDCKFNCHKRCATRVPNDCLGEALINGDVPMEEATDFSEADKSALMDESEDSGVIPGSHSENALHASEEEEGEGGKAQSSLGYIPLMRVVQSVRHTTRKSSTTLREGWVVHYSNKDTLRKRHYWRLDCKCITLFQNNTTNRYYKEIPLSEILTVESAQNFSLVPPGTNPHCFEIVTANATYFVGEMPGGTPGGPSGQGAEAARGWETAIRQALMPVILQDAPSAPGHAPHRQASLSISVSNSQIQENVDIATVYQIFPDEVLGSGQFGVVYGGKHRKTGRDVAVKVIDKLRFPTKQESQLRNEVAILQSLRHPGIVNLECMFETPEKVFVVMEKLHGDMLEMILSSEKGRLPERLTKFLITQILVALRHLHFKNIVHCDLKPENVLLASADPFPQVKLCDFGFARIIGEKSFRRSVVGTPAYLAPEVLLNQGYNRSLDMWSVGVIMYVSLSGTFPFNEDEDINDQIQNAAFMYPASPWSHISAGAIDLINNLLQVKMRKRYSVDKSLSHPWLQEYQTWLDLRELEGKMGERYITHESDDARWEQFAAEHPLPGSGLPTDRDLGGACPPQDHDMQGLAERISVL

[18] = target: Tyrosine-protein kinase HCK (Homo sapiens) (UniProt P08631); details: at 1 µM; remark: listed apart in the source
[19] = target: T5, Serine/threonine-protein kinase D2 (Homo sapiens); details: at 1 µM
[20] = target: T4, Serine/threonine-protein kinase D1 (Homo sapiens); details: at 10 µM

Sequence of Protein kinase C eta type (Homo sapiens) (P24723 whole entry): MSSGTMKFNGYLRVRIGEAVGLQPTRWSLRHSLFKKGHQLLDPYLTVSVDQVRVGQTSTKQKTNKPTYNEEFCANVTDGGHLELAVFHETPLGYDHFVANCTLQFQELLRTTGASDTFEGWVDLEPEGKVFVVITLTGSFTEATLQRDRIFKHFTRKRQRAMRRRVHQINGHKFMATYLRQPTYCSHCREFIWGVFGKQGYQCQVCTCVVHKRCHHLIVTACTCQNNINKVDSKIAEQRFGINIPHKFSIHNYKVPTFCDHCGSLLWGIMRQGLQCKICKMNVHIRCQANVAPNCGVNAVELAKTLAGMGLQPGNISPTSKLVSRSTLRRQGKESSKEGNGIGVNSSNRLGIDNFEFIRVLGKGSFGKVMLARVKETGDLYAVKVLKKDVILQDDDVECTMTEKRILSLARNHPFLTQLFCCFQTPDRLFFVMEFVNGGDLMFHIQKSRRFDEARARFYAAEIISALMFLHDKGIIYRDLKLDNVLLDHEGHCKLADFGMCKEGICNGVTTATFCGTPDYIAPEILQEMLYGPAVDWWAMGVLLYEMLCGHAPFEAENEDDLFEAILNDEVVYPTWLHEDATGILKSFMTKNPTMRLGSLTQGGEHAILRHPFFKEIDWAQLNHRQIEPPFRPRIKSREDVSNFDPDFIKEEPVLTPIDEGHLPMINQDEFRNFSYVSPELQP
Sequence of Protein kinase C theta type (Homo sapiens) (Q04759 whole entry, looked up): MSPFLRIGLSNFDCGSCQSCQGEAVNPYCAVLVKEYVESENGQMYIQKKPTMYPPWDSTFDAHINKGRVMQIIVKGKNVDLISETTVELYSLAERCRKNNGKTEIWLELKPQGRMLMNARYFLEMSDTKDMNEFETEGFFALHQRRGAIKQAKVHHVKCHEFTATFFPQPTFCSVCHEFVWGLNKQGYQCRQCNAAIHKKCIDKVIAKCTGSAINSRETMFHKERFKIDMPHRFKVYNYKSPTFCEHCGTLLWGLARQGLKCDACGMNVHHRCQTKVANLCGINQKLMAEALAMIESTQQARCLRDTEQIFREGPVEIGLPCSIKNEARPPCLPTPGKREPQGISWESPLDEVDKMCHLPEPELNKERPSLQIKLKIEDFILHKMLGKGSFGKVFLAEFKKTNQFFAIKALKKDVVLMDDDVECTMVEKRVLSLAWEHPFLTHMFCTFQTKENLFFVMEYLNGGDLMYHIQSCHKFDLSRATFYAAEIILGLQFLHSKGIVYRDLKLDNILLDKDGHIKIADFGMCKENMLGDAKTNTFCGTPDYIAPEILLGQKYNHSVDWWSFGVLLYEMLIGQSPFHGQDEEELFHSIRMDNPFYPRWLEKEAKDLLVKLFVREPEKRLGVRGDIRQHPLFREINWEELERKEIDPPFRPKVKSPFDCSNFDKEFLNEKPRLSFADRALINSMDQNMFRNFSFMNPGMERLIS
Sequence of Tyrosine-protein kinase HCK (Homo sapiens) (P08631 2-526 limits assumed): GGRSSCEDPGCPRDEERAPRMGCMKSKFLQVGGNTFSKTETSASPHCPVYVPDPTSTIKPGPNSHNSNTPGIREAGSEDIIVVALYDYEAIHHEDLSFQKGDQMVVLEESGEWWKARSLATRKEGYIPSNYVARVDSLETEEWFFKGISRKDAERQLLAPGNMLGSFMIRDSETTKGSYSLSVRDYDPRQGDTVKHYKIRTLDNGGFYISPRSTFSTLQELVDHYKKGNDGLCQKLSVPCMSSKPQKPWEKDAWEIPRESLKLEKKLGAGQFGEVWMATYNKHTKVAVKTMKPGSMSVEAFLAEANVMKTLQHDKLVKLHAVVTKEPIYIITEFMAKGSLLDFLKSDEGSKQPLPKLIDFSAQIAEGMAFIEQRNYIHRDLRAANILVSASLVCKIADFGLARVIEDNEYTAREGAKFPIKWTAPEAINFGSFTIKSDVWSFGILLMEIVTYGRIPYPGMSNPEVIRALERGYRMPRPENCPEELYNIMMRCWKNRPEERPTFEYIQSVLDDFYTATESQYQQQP
Sequence of Insulin-like growth factor 1 receptor (Homo sapiens) (P08069 31-736 limits assumed): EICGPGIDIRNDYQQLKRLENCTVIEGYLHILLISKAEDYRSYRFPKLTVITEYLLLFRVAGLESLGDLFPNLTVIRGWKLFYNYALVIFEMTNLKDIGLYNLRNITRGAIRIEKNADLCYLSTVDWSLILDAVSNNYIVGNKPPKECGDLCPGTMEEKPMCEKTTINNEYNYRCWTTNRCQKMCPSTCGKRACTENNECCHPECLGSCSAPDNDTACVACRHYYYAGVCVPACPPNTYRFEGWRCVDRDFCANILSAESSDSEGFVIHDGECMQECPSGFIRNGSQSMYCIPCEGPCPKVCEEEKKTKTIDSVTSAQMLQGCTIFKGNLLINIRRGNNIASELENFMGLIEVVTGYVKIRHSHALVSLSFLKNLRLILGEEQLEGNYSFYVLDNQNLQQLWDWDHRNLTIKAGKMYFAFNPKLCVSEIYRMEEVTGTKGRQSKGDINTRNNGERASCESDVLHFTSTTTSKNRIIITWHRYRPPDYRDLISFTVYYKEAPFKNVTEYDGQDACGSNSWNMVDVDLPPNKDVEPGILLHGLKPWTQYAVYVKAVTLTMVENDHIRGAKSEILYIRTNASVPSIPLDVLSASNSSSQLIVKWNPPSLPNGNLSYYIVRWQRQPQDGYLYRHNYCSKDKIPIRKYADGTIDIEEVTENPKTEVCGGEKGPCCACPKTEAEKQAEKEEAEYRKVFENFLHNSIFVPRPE
Sequence of Insulin-like growth factor 1 receptor (Homo sapiens) (P08069 741-1367 limits assumed): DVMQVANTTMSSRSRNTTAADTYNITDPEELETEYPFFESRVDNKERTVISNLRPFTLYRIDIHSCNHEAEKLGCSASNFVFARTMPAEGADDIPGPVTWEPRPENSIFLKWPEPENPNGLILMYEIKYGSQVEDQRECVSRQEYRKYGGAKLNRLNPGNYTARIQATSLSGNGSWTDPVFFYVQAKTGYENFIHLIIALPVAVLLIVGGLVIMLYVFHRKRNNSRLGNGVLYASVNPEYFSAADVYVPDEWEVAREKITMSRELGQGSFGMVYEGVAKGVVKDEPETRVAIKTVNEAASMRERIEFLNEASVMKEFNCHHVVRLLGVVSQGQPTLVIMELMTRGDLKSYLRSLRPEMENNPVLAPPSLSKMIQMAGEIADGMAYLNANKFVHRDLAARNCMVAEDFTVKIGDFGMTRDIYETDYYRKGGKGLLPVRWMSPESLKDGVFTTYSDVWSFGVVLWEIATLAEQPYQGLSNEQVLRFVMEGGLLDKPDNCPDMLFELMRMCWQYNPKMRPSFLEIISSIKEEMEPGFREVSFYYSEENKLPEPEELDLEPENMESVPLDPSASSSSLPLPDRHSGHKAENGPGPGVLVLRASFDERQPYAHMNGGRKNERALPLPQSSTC
Sequence of Homeodomain-interacting protein kinase 3 (Homo sapiens) (Q9H422 whole entry, looked up): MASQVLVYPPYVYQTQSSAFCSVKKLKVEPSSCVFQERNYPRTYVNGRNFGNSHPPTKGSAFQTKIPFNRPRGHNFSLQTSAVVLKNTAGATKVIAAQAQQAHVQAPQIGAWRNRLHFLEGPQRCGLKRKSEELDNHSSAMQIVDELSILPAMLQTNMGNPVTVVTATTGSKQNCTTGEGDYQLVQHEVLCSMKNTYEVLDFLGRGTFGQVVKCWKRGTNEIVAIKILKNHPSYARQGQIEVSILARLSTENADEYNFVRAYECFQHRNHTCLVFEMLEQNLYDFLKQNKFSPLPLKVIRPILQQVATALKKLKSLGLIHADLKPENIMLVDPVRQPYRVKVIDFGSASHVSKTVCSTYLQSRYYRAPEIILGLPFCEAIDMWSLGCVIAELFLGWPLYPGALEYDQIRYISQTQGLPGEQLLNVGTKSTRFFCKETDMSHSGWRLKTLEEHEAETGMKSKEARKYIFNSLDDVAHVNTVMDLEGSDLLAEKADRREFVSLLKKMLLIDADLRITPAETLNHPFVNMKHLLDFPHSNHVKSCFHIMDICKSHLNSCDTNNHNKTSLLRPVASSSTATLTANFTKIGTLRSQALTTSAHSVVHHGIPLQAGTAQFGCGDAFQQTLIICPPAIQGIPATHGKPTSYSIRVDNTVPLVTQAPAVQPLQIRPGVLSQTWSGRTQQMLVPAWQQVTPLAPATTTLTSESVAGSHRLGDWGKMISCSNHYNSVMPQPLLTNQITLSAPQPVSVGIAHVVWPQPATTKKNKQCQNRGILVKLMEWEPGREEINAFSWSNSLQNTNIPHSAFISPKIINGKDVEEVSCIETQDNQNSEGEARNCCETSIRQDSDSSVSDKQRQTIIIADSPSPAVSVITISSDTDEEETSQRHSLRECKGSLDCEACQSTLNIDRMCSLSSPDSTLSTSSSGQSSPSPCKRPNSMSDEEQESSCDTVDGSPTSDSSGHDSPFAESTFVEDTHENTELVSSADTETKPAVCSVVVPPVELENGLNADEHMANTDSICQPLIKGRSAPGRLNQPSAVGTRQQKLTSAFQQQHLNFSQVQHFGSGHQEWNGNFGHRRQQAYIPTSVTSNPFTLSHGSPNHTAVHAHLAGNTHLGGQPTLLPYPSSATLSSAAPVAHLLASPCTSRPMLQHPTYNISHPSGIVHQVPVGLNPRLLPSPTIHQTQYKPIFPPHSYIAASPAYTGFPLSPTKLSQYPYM

Structure (SMILES) | residual activity [1] | residual activity [2] | residual activity [3] | residual activity [4] | residual activity [5] | residual activity [6] | residual activity [7] | residual activity [8] | residual activity [9] | residual activity [10] | residual activity [11] | residual activity [12] | residual activity [13] | residual activity [14] | residual activity [15] | residual activity [16] | residual activity [17] | residual activity [18] | residual activity [19] | residual activity [20]
C[C@@H](N)[C@H]1CC[C@H](C(=O)Nc2ccncc2)CC1 | 95% | 109% | 97% | 94% | 91% | 97% | 111% | 109% | 76% | 26% | 5% | 63% | 17% | 101% (inactive) | 93% | 100% | 112% | – | – | –
Cc1cc(Nc2nc(-c3ccccc3)nc3ccccc23)n[nH]1 | – | 103% | 67% | 4% | 27% | 5% | 17% | 1% | 102% | – | – | 64% | 26% | 112% (inactive) | 107% | – | 104% | 23% | 110% | –
c1ccc(-c2n[nH]c3c2oc2ccccc23)cc1 | 61% | 90% | 48% | 51% | 98% | 81% | – | 139% | 117% | 91% | 85% | 98% | 96% | 90% (inactive) | 79% | – | – | 71% | – | 72%
Nc1nc(Nc2ccc(S(N)(=O)=O)cc2)nn1C(=S)Nc1c(F)cccc1F | 21% | – | – | 4% | 13% | 1% | 109% | 98% | 77% | 30% | 4% | 10% | 2% | – | 80% | 2% | 6% | 10% | 45% | 4%
